# Test results as given in PubChem BioAssay AID1159580 (chemical genetic matrix, 2015).
# “And” between values parts separate entries of the source, which are not always exact repeats. Equal values may be shown once. The campaign covered roughly 5,500 compounds. About 2,000 (36%) were called active. About 18% were inconclusive and are not listed. This is one part of the list. Values without a mark were called inactive. Rule as the data show it: active = normalized growth mostly below about 0.91 (no sharp cut-off); inconclusive = no clear call, values can overlap the other calls; inactive = mostly above about 0.92.
# Assay: chemical genetic growth profiling, strain panel (AID 1159580);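 also: tested at 20 µM; growth read once vehicle control cultures reached saturation at 30 °C; 1 = growth at the plate median or of vehicle wells; lower values mean less growth of the strain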
# Conditions: growth OD
# [1] = S. cerevisiae deletion strains, locus YAL013W, strain DEP1, stronger effect = lower value
# [2] = S. cerevisiae deletion strains, locus YAL040C, strain CLN3, stronger effect = lower value
# [3] = S. cerevisiae deletion strains, locus YDR150W, strain NUM1, stronger effect = lower value
# [4] = S. cerevisiae deletion strains, locus YDR363W, strain ESC2, stronger effect = lower value
# [5] = S. cerevisiae deletion strains, locus YER002W, strain NOP16, stronger effect = lower value
# [6] = S. cerevisiae deletion strains, locus YGR078C, strain PAC10, stronger effect = lower value
# [7] = S. cerevisiae deletion strains, locus YGR229C, strain SMI1, stronger effect = lower value
# [8] = S. cerevisiae deletion strains, locus YJR075W, strain HOC1, stronger effect = lower value
# [9] = S. cerevisiae deletion strains, locus YMR263W, strain SAP30, stronger effect = lower value
# [10] = S. cerevisiae deletion strains, locus YMR307W, strain GAS1, stronger effect = lower value
# [11] = S. cerevisiae deletion strains, locus YNL128W, strain TEP1, stronger effect = lower value
# [12] = S. cerevisiae deletion strains, locus YNL153C, strain GIM3, stronger effect = lower value
# [13] = S. cerevisiae deletion strains, locus YNL175C, strain NOP13, stronger effect = lower value
# [14] = S. cerevisiae deletion strains, locus YNL197C, strain WHI3, stronger effect = lower value
# [15] = S. cerevisiae deletion strains, locus YNL224C, strain SQS1, stronger effect = lower value
# [16] = S. cerevisiae deletion strains, locus YNL322C, strain KRE1, stronger effect = lower value
# [17] = S. cerevisiae deletion strains, locus YOR083W, strain WHI5 (second series), stronger effect = lower value
# [18] = S. cerevisiae deletion strains, locus YPL055C, strain LGE1, stronger effect = lower value
smiles,measurement,setting,value
NC(N)=NC(=O)c1nc(Cl)c(N2CCCCCC2)nc1N,normalized growth,[1],1.01 and 0.962
same,normalized growth,[2],1.09
same,normalized growth,"S. cerevisiae deletion strains, locus YBR021W, strain FUR4, stronger effect = lower value",1.02
same,normalized growth,"S. cerevisiae deletion strains, locus YBR229C, strain ROT2, stronger effect = lower value",1.01
same,normalized growth,"S. cerevisiae deletion strains, locus YCL029C, strain bik1, stronger effect = lower value",1.01
same,normalized growth,"S. cerevisiae deletion strains, locus YDL035C, strain GPR1, stronger effect = lower value",1
same,normalized growth,"S. cerevisiae deletion strains, locus YDL074C, strain BRE1, stronger effect = lower value",0.989
same,normalized growth,"S. cerevisiae deletion strains, locus YDL101C, strain DUN1, stronger effect = lower value",1.02
same,normalized growth,"S. cerevisiae deletion strains, locus YDL134C, strain PPH21, stronger effect = lower value",1.01
same,normalized growth,"S. cerevisiae deletion strains, locus YDL185W, strain tfp1, stronger effect = lower value",1.02
same,normalized growth,"S. cerevisiae deletion strains, locus YDL192W, strain arf1, stronger effect = lower value",1.01
same,normalized growth,"S. cerevisiae deletion strains, locus YDR101C, strain arx1, stronger effect = lower value",1
same,normalized growth,[3],1.01
same,normalized growth,"S. cerevisiae deletion strains, locus YDR162C, strain NBP2, stronger effect = lower value",1.03
same,normalized growth,"S. cerevisiae deletion strains, locus YDR318W, strain mcm21, stronger effect = lower value",1.01
same,normalized growth,[4],0.986
same,normalized growth,"S. cerevisiae deletion strains, locus YDR388W, stronger effect = lower value",1.01
same,normalized growth,"S. cerevisiae deletion strains, locus YDR502C, strain sam2, stronger effect = lower value",1.01
same,normalized growth,"S. cerevisiae deletion strains, locus YEL061C, strain CIN8, stronger effect = lower value",1.01
same,normalized growth,[5],1.02
same,normalized growth,"S. cerevisiae deletion strains, locus YER110C, stronger effect = lower value",1
same,normalized growth,"S. cerevisiae deletion strains, locus YER155C, strain BEM2, stronger effect = lower value",1.01
same,normalized growth,"S. cerevisiae deletion strains, locus YER167W, strain BCK2, stronger effect = lower value",1
same,normalized growth,"S. cerevisiae deletion strains, locus YGL078C, strain dbp3, stronger effect = lower value",1.02
same,normalized growth,"S. cerevisiae deletion strains, locus YGL086W, strain mad1, stronger effect = lower value",0.998
same,normalized growth,"S. cerevisiae deletion strains, locus YGL248W, strain PDE1, stronger effect = lower value",1.01
same,normalized growth,[6],0.991
same,normalized growth,"S. cerevisiae deletion strains, locus YGR135W, strain pre9, stronger effect = lower value",0.995
same,normalized growth,[7],1.01 and 0.996
same,normalized growth,"S. cerevisiae deletion strains, locus YGR252W, strain gcn5, stronger effect = lower value",0.853
same,normalized growth,"S. cerevisiae deletion strains, locus YHR030C, strain SLT2, stronger effect = lower value",1.01 and 1.06
same,normalized growth,"S. cerevisiae deletion strains, locus YHR079C, strain IRE1 (second series), stronger effect = lower value",1.02
same,normalized growth,"S. cerevisiae deletion strains, locus YHR079C, strain IRE1, stronger effect = lower value",1.06
same,normalized growth,"S. cerevisiae deletion strains, locus YHR094C, strain hxt1, stronger effect = lower value",1.01
same,normalized growth,"S. cerevisiae deletion strains, locus YHR129C, strain ARP1, stronger effect = lower value",1
same,normalized growth,"S. cerevisiae deletion strains, locus YHR200W, strain rpn10, stronger effect = lower value",1.02
same,normalized growth,"S. cerevisiae deletion strains, locus YIL066C, strain RNR3, stronger effect = lower value",1.02
same,normalized growth,"S. cerevisiae deletion strains, locus YIL073C, strain SPO22, stronger effect = lower value",1.08
same,normalized growth,"S. cerevisiae deletion strains, locus YIL125W, strain kgd1, stronger effect = lower value",1.01
same,normalized growth,"S. cerevisiae deletion strains, locus YIR030C, strain dcg1, stronger effect = lower value",1.02
same,normalized growth,"S. cerevisiae deletion strains, locus YJL095W, strain BCK1, stronger effect = lower value",0.986 and 1.06
same,normalized growth,"S. cerevisiae deletion strains, locus YJL134W, strain LCB3, stronger effect = lower value",1.01
same,normalized growth,"S. cerevisiae deletion strains, locus YJL168C, strain set2, stronger effect = lower value",1.02
same,normalized growth,"S. cerevisiae deletion strains, locus YJL187C, strain SWE1 (second series), stronger effect = lower value",1.02
same,normalized growth,"S. cerevisiae deletion strains, locus YJR043C, strain POL32, stronger effect = lower value",0.982
same,normalized growth,"S. cerevisiae deletion strains, locus YJR066W, strain TOR1, stronger effect = lower value",1.02
same,normalized growth,[8],0.988
same,normalized growth,"S. cerevisiae deletion strains, locus YKL009W, strain mrt4, stronger effect = lower value",0.999
same,normalized growth,"S. cerevisiae deletion strains, locus YKL068W, stronger effect = lower value",1.01
same,normalized growth,"S. cerevisiae deletion strains, locus YKL085W, strain MDH1 (second series), stronger effect = lower value",1.01
same,normalized growth,"S. cerevisiae deletion strains, locus YKL085W, strain MDH1, stronger effect = lower value",1.01
same,normalized growth,"S. cerevisiae deletion strains, locus YKL190W, strain CNB1, stronger effect = lower value",1.01
same,normalized growth,"S. cerevisiae deletion strains, locus YKR001C, strain vps1, stronger effect = lower value",1.02
same,normalized growth,"S. cerevisiae deletion strains, locus YLR039C, strain RIC1, stronger effect = lower value",1.14
same,normalized growth,"S. cerevisiae deletion strains, locus YLR058C, strain SHM2, stronger effect = lower value",1.02
same,normalized growth,"S. cerevisiae deletion strains, locus YLR102C, strain apc9, stronger effect = lower value",1.01
same,normalized growth,"S. cerevisiae deletion strains, locus YLR113W, strain HOG1, stronger effect = lower value",0.973
same,normalized growth,"S. cerevisiae deletion strains, locus YLR262C, strain YPT6, stronger effect = lower value",1.16
same,normalized growth,"S. cerevisiae deletion strains, locus YLR268W, strain sec22, stronger effect = lower value",1.02
same,normalized growth,"S. cerevisiae deletion strains, locus YLR330W, strain CHS5, stronger effect = lower value",1.02
same,normalized growth,"S. cerevisiae deletion strains, locus YLR342W, strain FKS1 (second series), stronger effect = lower value",0.887
same,normalized growth,"S. cerevisiae deletion strains, locus YLR371W, strain rom2, stronger effect = lower value",1.03
same,normalized growth,"S. cerevisiae deletion strains, locus YLR418C, strain cdc73, stronger effect = lower value",0.91
same,normalized growth,"S. cerevisiae deletion strains, locus YML016C, strain PPZ1, stronger effect = lower value",1.01
same,normalized growth,"S. cerevisiae deletion strains, locus YML032C, strain rad52, stronger effect = lower value",1.01
same,normalized growth,"S. cerevisiae deletion strains, locus YML124C, strain tub3, stronger effect = lower value",1.01
same,normalized growth,"S. cerevisiae deletion strains, locus YMR078C, strain ctf18, stronger effect = lower value",1.01
same,normalized growth,"S. cerevisiae deletion strains, locus YMR223W, strain ubp8, stronger effect = lower value",0.999
same,normalized growth,[9],1.01 and 0.995
same,normalized growth,[10],0.88
same,normalized growth,"S. cerevisiae deletion strains, locus YNL067W, strain RPL9B, stronger effect = lower value",1
same,normalized growth,[11],1.02
same,normalized growth,[12],1.01 and 0.97
same,normalized growth,[13],1.03
same,normalized growth,"S. cerevisiae deletion strains, locus YNL183C, strain NPR1, stronger effect = lower value",1.02
same,normalized growth,[14],1.07
same,normalized growth,[15],1.01
same,normalized growth,"S. cerevisiae deletion strains, locus YNL233W, strain BNI4, stronger effect = lower value",1
same,normalized growth,"S. cerevisiae deletion strains, locus YNL250W, strain rad50, stronger effect = lower value",1.01
same,normalized growth,"S. cerevisiae deletion strains, locus YNL271C, strain bni1, stronger effect = lower value",1.02
same,normalized growth,"S. cerevisiae deletion strains, locus YNL298W, strain CLA4, stronger effect = lower value",1
same,normalized growth,"S. cerevisiae deletion strains, locus YNL307C, strain MCK1, stronger effect = lower value",0.989
same,normalized growth,[16],1.01
same,normalized growth,"S. cerevisiae deletion strains, locus YNR052C, strain pop2, stronger effect = lower value",1.02
same,normalized growth,"S. cerevisiae deletion strains, locus YOL006C, strain TOP1, stronger effect = lower value",0.995
same,normalized growth,"S. cerevisiae deletion strains, locus YOL012C, strain htz1",2.1 [resistant] (active)
same,normalized growth,"S. cerevisiae deletion strains, locus YOL147C, strain pex11, stronger effect = lower value",1
same,normalized growth,"S. cerevisiae deletion strains, locus YOR061W, strain CKA2, stronger effect = lower value",1.01
same,normalized growth,"S. cerevisiae deletion strains, locus YOR069W, strain VPS5, stronger effect = lower value",1.01
same,normalized growth,[17],0.979
same,normalized growth,"S. cerevisiae deletion strains, locus YOR136W, strain idh2, stronger effect = lower value",1.02
same,normalized growth,"S. cerevisiae deletion strains, locus YOR144C, strain elg1, stronger effect = lower value",1.01
same,normalized growth,"S. cerevisiae deletion strains, locus YOR184W, strain ser1, stronger effect = lower value",1.02
same,normalized growth,"S. cerevisiae deletion strains, locus YOR231W, strain MKK1, stronger effect = lower value",1.02
same,normalized growth,"S. cerevisiae deletion strains, locus YOR316C, strain cot1, stronger effect = lower value",1.01
same,normalized growth,[18],1.01 and 0.902
same,normalized growth,"S. cerevisiae deletion strains, locus YPL241C, strain CIN2, stronger effect = lower value",1.01
same,normalized growth,"S. cerevisiae deletion strains, locus YPL256C, strain CLN2, stronger effect = lower value",1.09
same,normalized growth,"S. cerevisiae deletion strains, locus YPR119W, strain clb2, stronger effect = lower value",1.01
same,normalized growth,"S. cerevisiae deletion strains, locus YPR141C, strain kar3, stronger effect = lower value",1.02
same,normalized growth,"S. cerevisiae deletion strains, locus YPR163C, strain tif3, stronger effect = lower value",1.02
same,normalized growth,"S. cerevisiae deletion strains, locus YPR167C, strain met16, stronger effect = lower value",1.01
same,normalized growth,"S. cerevisiae deletion strains, strain wtn01, stronger effect = lower value",1.01
same,normalized growth,"S. cerevisiae strains, strain wild type, stronger effect = lower value",1.01
CCN(c1nc(N)c(C(=O)N=C(N)N)nc1Cl)C(C)C,normalized growth,[1],1
same,normalized growth,[2],1
same,normalized growth,[4],0.989
same,normalized growth,[5],1.04
same,normalized growth,[9],1
same,normalized growth,[13],1.04
same,normalized growth,[14],1.02
same,normalized growth,[15],1.06
same,normalized growth,[17],1.02
CC(C)CN(C)c1nc(N)c(C(=O)N=C(N)N)nc1Cl,normalized growth,[2],0.968
same,normalized growth,"S. cerevisiae deletion strains, locus YCL061C, strain MRC1 (second series), stronger effect = lower value",0.963
same,normalized growth,[5],1.04
same,normalized growth,[6],0.99
same,normalized growth,[8],0.957
same,normalized growth,[9],0.986
same,normalized growth,[10],0.971
same,normalized growth,[11],0.986
same,normalized growth,[12],0.855
same,normalized growth,[13],1.01
same,normalized growth,[14],1
same,normalized growth,[15],1.03
same,normalized growth,[17],0.866 (active)
NC(=NCc1ccccc1)NC(=O)c1nc(Cl)c(N)nc1N,normalized growth,[2],1
same,normalized growth,[3],1.02
same,normalized growth,[4],0.994
same,normalized growth,[5],1.01
same,normalized growth,[7],0.999
same,normalized growth,[12],0.993
same,normalized growth,[13],1.01
same,normalized growth,[14],0.996
same,normalized growth,[15],1.02
same,normalized growth,[16],1.01
same,normalized growth,[17],0.965
same,normalized growth,[18],1.01
